From PubChem BioAssay AID1159580 (chemical genetic matrix, 2015)
Hit rate of the full screen: of about 5,500 compounds, about 2,000 (36%) were called active. Inconclusive results (about 18%) are left out. No stated cut-off is given here; in the data, active means normalized growth mostly below about 0.91 (no sharp cut-off); inconclusive means no clear call, values can overlap the other calls; inactive means mostly above about 0.92. This is one part of the list.

Assay: chemical genetic growth profiling, strain panel (AID 1159580);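 further: tested at 20 µM; growth read once vehicle control cultures reached saturation at 30 °C; 1 = growth at the plate median or of vehicle wells; lower values mean less growth of the strain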
Details: growth OD

Measured: normalized growth

CC/C(=C(/CC)c1ccc(O)cc1)c1ccc(O)cc1
active: S. cerevisiae deletion strains, locus YLR039C, strain RIC1, hits give low values 0.481 | S. cerevisiae deletion strains, locus YLR262C, strain YPT6 (second series), hits give low values 0.485 | S. cerevisiae deletion strains, locus YLR262C, strain YPT6, hits give low values 0.439 | S. cerevisiae deletion strains, locus YLR320W, strain mms22, hits give low values 0.84 | S. cerevisiae deletion strains, locus YMR307W, strain GAS1, hits give low values 0.569 | S. cerevisiae deletion strains, locus YNL071W, strain lat1, hits give low values 0.913 | S. cerevisiae deletion strains, locus YOR184W, strain ser1, hits give low values 0.812 | S. cerevisiae deletion strains, locus YOR270C, strain vph1, hits give low values 0.728
inactive: S. cerevisiae deletion strains, locus YKL009W, strain mrt4, hits give low values 0.916 | S. cerevisiae deletion strains, locus YKL068W, hits give low values 1.01 | S. cerevisiae deletion strains, locus YKL085W, strain MDH1 (second series), hits give low values 0.973 | S. cerevisiae deletion strains, locus YKL085W, strain MDH1, hits give low values 0.973 | S. cerevisiae deletion strains, locus YKL160W, strain elf1, hits give low values 0.955 | S. cerevisiae deletion strains, locus YKL190W, strain CNB1, hits give low values 1 | S. cerevisiae deletion strains, locus YKR001C, strain vps1, hits give low values 0.987 | S. cerevisiae deletion strains, locus YKR026C, strain gcn3, hits give low values 1.02 | S. cerevisiae deletion strains, locus YKR091W, strain srl3, hits give low values 1.01 | S. cerevisiae deletion strains, locus YLL001W, strain dnm1, hits give low values 1 | S. cerevisiae deletion strains, locus YLL026W, hits give low values 1 | S. cerevisiae deletion strains, locus YLL041C, strain sdh2, hits give low values 1.02 | S. cerevisiae deletion strains, locus YLR027C, strain aat2, hits give low values 1.01 | S. cerevisiae deletion strains, locus YLR058C, strain SHM2, hits give low values 0.943 | S. cerevisiae deletion strains, locus YLR102C, strain apc9, hits give low values 1.01 | S. cerevisiae deletion strains, locus YLR113W, strain HOG1, hits give low values 0.963 | S. cerevisiae deletion strains, locus YLR221C, strain rsa3, hits give low values 0.956 | S. cerevisiae deletion strains, locus YLR258W, strain gsy2, hits give low values 0.963 | S. cerevisiae deletion strains, locus YLR268W, strain sec22, hits give low values 0.945 | S. cerevisiae deletion strains, locus YLR330W, strain CHS5, hits give low values 0.981 | S. cerevisiae deletion strains, locus YLR342W, strain FKS1 (second series), hits give low values 0.89 | S. cerevisiae deletion strains, locus YLR342W, strain FKS1, hits give low values 1.01 | S. cerevisiae deletion strains, locus YLR357W, strain rsc2, hits give low values 1.14 | S. cerevisiae deletion strains, locus YLR370C, strain arc18, hits give low values 1.01 | S. cerevisiae deletion strains, locus YLR371W, strain rom2, hits give low values 1.02 | S. cerevisiae deletion strains, locus YLR384C, strain iki3, hits give low values 1.02 | S. cerevisiae deletion strains, locus YLR418C, strain cdc73, hits give low values 0.956 | S. cerevisiae deletion strains, locus YML016C, strain PPZ1, hits give low values 1.01 | S. cerevisiae deletion strains, locus YML032C, strain rad52, hits give low values 0.914 | S. cerevisiae deletion strains, locus YML120C, strain ndi1, hits give low values 1.01 | S. cerevisiae deletion strains, locus YML124C, strain tub3, hits give low values 1.01 | S. cerevisiae deletion strains, locus YMR058W, strain fet3, hits give low values 0.974 | S. cerevisiae deletion strains, locus YMR078C, strain ctf18, hits give low values 1 | S. cerevisiae deletion strains, locus YMR125W, strain sto1, hits give low values 1.09 | S. cerevisiae deletion strains, locus YMR129W, hits give low values 1.02 | S. cerevisiae deletion strains, locus YMR205C, strain PFK2, hits give low values 0.943 | S. cerevisiae deletion strains, locus YMR223W, strain ubp8, hits give low values 0.942 | S. cerevisiae deletion strains, locus YMR231W, strain pep5, hits give low values 1.03 | S. cerevisiae deletion strains, locus YNL067W, strain RPL9B, hits give low values 0.933 | S. cerevisiae deletion strains, locus YNL153C, strain GIM3, hits give low values 0.918 | S. cerevisiae deletion strains, locus YNL183C, strain NPR1, hits give low values 0.921 | S. cerevisiae deletion strains, locus YNL209W, strain ssb2, hits give low values 0.981 | S. cerevisiae deletion strains, locus YNL233W, strain BNI4, hits give low values 0.896 | S. cerevisiae deletion strains, locus YNL248C, strain rpa49, hits give low values 1.02 | S. cerevisiae deletion strains, locus YNL250W, strain rad50, hits give low values 1 | S. cerevisiae deletion strains, locus YNL271C, strain bni1, hits give low values 1 | S. cerevisiae deletion strains, locus YNL298W, strain CLA4, hits give low values 0.914 | S. cerevisiae deletion strains, locus YNL307C, strain MCK1, hits give low values 0.995 | S. cerevisiae deletion strains, locus YNL322C, strain KRE1 (second series), hits give low values 1.03 | S. cerevisiae deletion strains, locus YNL322C, strain KRE1, hits give low values 0.992 | S. cerevisiae deletion strains, locus YNR049C, strain mso1, hits give low values 1.01 | S. cerevisiae deletion strains, locus YNR052C, strain pop2, hits give low values 0.99 | S. cerevisiae deletion strains, locus YOL006C, strain TOP1, hits give low values 0.73 | S. cerevisiae deletion strains, locus YOL012C, strain htz1 1.4 | S. cerevisiae deletion strains, locus YOL147C, strain pex11, hits give low values 1.02 | S. cerevisiae deletion strains, locus YOR001W, strain rrp6, hits give low values 0.997 | S. cerevisiae deletion strains, locus YOR061W, strain CKA2, hits give low values 0.976 | S. cerevisiae deletion strains, locus YOR069W, strain VPS5, hits give low values 1 | S. cerevisiae deletion strains, locus YOR070C, strain gyp1, hits give low values 0.945 | S. cerevisiae deletion strains, locus YOR080W, strain dia2, hits give low values 1.02 | S. cerevisiae deletion strains, locus YOR083W, strain WHI5, hits give low values 0.948 | S. cerevisiae deletion strains, locus YOR106W, strain vam3, hits give low values 0.951 | S. cerevisiae deletion strains, locus YOR136W, strain idh2, hits give low values 1.01 | S. cerevisiae deletion strains, locus YOR144C, strain elg1, hits give low values 1.01 | S. cerevisiae deletion strains, locus YOR231W, strain MKK1, hits give low values 0.976 | S. cerevisiae deletion strains, locus YOR265W, strain rbl2, hits give low values 0.999 | S. cerevisiae deletion strains, locus YOR290C, strain snf2, hits give low values 0.961 | S. cerevisiae deletion strains, locus YOR316C, strain cot1, hits give low values 1 | S. cerevisiae deletion strains, locus YPL051W, strain arl3, hits give low values 0.919 | S. cerevisiae deletion strains, locus YPL055C, strain LGE1, hits give low values 0.811 | S. cerevisiae deletion strains, locus YPL078C, strain atp4, hits give low values 0.953 | S. cerevisiae deletion strains, locus YPL106C, strain sse1, hits give low values 1.12 | S. cerevisiae deletion strains, locus YPL240C, strain hsp82, hits give low values 1.01 | S. cerevisiae deletion strains, locus YPL256C, strain CLN2, hits give low values 0.977 | S. cerevisiae deletion strains, locus YPR119W, strain clb2, hits give low values 1 | S. cerevisiae deletion strains, locus YPR141C, strain kar3, hits give low values 1.03 | S. cerevisiae deletion strains, locus YPR163C, strain tif3, hits give low values 1.02 | S. cerevisiae deletion strains, locus YPR167C, strain met16, hits give low values 1 | S. cerevisiae deletion strains, strain wtn01, hits give low values 0.971 | S. cerevisiae strains, strain wild type, hits give low values 0.948
